Measurements taken from the supplement of paper PMC8975748.
Where a name gives a salt, the structure may show the parent alone.

Tested on: Saccharomyces cerevisiae BY4741 SeMeCo community
Test: z-score of subpopulation abundance vs DMSO median, subpopulation auxotrophic for HU; higher = larger share of this subpopulation than in DMSO controls
Conditions: 10 µM; 24 h; SM minimal medium; subpopulation (auxotrophy): HU
Method in brief: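 Automated confocal microscopy of paraformaldehyde-fixed cells was used to follow a Saccharomyces cerevisiae BY4741 community carrying four plasmids, each restoring one auxotrophy and encoding a distinct fluorescent protein. The community was pre-grown overnight to OD600 1.0, diluted to 0.3, and added at 70 µl to 384-well plates acoustically predosed with library drugs (10 µM final) for 24 h of growth in minimal SM medium. Single-auxotroph fluorescent strains set thresholds and autofluorescence correction, and each subpopulation's abundance was scored as a z-score against the vehicle-well median.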

Row | SMILES | z-score of subpopulation abundance
1 | CC(C)NC(=N)NC(=N)Nc1ccc(Cl)cc1 [Proguanil] | -0.55
2 | Nc1nc(O)c2ncn(CCC(CO)CO)c2n1 [Penciclovir] | 0.29
3 | C=CC(C)(O)CCC=C(C)C (configuration not stated) [Linalool] | 0.69
4 | O=C(N[C@H](CO)[C@H](O)c1ccc([N+](=O)[O-])cc1)C(Cl)Cl [Chloramphenicol] | 0.66
5 | CCCN1CCCC[C@H]1C(=O)Nc1c(C)cccc1C [Ropivacaine] | -0.86
6 | Cc1onc(-c2ccccc2)c1-c1ccc(S(N)(=O)=O)cc1 [Valdecoxib] | -0.23
7 | CN1[C@@H]2CC[C@H]1C[C@@H](OC(=O)c1c[nH]c3ccccc13)C2 [Tropisetron] | 0.59
8 | CC[C@H]1OC(=O)[C@H](C)[C@@H](O[C@H]2C[C@@](C)(OC)[C@@H](O)[C@H](C)O2)[C@H](C)[C@@H](O[C@@H]2O[C@H](C)C[C@H](N(C)C)[C@H]2O)[C@](C)(O)C[C@@H](C)/C(=N\OCOCCOC)[C@H](C)[C@@H](O)[C@]1(C)O [Roxithromycin] | 0.46
9 | COc1ccccc1N1CCN(CCCNc2cc(=O)n(C)c(=O)n2C)CC1 [Urapidil HCl] | 0.01
10 | C=C[C@H]1CN2CC[C@H]1C[C@H]2[C@H](O)c1ccnc2ccc(OC)cc12 [Quinine HCl Dihydrate] | 0.2
11 | Cc1nc(=O)c2cc(CN(C)c3ccc(C(=O)N[C@@H](CCC(=O)O)C(=O)O)s3)ccc2[nH]1 [Raltitrexed] | -2.1
12 | CC(C)Cc1ccc(C(C)C(=O)O)cc1 (configuration not stated) [Ibuprofen Lysine] | -2.64
